From PubChem BioAssay AID624040 (The Scripps Research Institute Molecular Screening Center, 2012)
Values joined by “and” are separate entries in the source; they are usually repeats but may differ in a detail not shown here. Equal values may be shown once. Hit rate of the full screen: of about 360,000 compounds, about 2,100 (0.58%) were called active.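 Rule for the calls: active = inhibition above a per-plate cutoff, the mean of that plate's test compounds plus 3 SD (cut at about 27% in these data); inactive = the rest.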 What follows is part of a selection rich in actives, with near analogues and random picks from the rest.

biological target: Muscarinic acetylcholine receptor M5 (Homo sapiens) (UniProt P08912); assay: human M5 muscarinic receptor antagonists, primary screen, CHO cells, Fluo-8 calcium fluorescence (AID 624040); conditions: CHO-hM5 cells, ACh EC80, at 3 µM, active compounds read high;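 note: 0% = acetylcholine EC80 with DMSO and 100% = DMSO without agonist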
Sequence (P08912 whole entry, looked up): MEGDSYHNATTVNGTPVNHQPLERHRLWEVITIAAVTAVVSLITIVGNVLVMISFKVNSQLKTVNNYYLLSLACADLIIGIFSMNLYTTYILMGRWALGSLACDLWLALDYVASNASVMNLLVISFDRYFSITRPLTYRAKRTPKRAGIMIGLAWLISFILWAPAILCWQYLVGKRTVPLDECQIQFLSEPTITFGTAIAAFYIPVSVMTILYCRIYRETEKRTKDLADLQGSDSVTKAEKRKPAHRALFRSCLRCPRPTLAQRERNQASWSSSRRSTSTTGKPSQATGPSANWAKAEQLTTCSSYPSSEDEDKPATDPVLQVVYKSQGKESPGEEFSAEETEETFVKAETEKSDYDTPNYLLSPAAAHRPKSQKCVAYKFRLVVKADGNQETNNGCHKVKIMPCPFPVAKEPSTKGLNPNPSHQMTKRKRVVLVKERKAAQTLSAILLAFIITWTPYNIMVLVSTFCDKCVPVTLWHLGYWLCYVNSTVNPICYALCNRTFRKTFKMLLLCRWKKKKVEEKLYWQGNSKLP

inhibition, inactive:
COc1ccc(C(CNC(=O)c2cccc(S(=O)(=O)Nc3ccc(Br)cc3)c2)N(C)C)cc1 (stereo not drawn) 5.55%
Cc1ccc(C(=O)C[n+]2cc(-c3ccccc3)n3c2CCCCC3)cc1 4.95% and 0.73%
CSCCC(NS(=O)(=O)c1ccc(C)cc1)C(=O)NCCc1c[nH]c2ccccc12 (stereo not drawn) 2.39%
CN(CC(=O)Nc1cccc(F)c1)C(=O)C1=COCCO1 11.4%
COc1cccc(CNC(=O)CCC2CCCN(C(=O)c3ccc(F)c(Cl)c3)C2)c1 (stereo not drawn) -0.63%
CCN1CCN(C(=O)Cn2nc(C)n3c(cc4c(OC)cccc43)c2=O)CC1 2.41%
O=S(=O)(Nc1ccccc1)c1ccc(NS(=O)(=O)c2cccs2)cc1 3.98%
O=C(O)CCC(=O)Nc1ccc(OCC2CCCO2)cc1 (stereo not drawn) -4.56%
CCOc1ccccc1NC(=S)N1CCN(c2cccc(C)c2C)CC1 -0.84%
COc1cc(C(=O)NCc2ccc(-n3cccc3)cc2)cc(OC)c1OC 21.1%
CCCCN1C(N)=NC[C@@H]1CC1CCCCC1 0.65%
O=[N+]([O-])c1ccc(N2CCN(c3ccc(F)cc3)CC2)cn1 8.5%
COc1ccc(OCC(O)CNC(=O)Nc2ccc(Cl)cc2)cc1 (stereo not drawn) 12.7%
CC(C)C(=O)Nc1nnc(Sc2ccc(N(C)C)cc2)s1 -0.86%
c1ccc2cc3[nH]c(CN4CCCCC4)nc3cc2c1 7.88%
CCN(CC)CCC(c1ccc2c(c1)OCO2)c1c(OC)cc(OC)c2c(-c3ccccc3)cc(=O)oc12 (stereo not drawn) 7.48%
CC(C)C(=O)N1CCN(CCN=CC2=C(O)CC(c3ccco3)CC2=O)CC1 (stereo not drawn) -10.8% and 8.17%
CC(C)(C)NC(=O)NC(=O)COC(=O)CCC1CCCCC1 -5.64%
COCCNC(=O)C1(C)CCCN(Cc2cccc(F)c2)C1 (stereo not drawn) 4.07%

inhibition, active:
CCCCCCC(O)(CCN1CCCCC1)c1ccccc1 (stereo not drawn) 97.8%
CCCCCCCCCCOC(=O)Cn1c(COc2cccc(OC)c2)[n+](C)c2ccccc21 31%
O=C(Cc1ccc(Cl)cc1)NC(=S)Nc1ccccc1O 64.5%
CC(NC(=O)C(=O)Nc1nccs1)c1ccccc1 (stereo not drawn) 30.9%
